Laboratory results: PubChem BioAssay AID1159580 (chemical genetic matrix, 2015)
Where “and” joins values, the source holds several entries; their conditions need not be identical. Identical values can stand only once. Screen size: about 5,500 compounds; about 2,000 (36%) were called active. Roughly 18% stayed inconclusive and do not appear here. Rule as the data show it: active = normalized growth mostly below about 0.91 (no sharp cut-off); inconclusive = no clear call, values can overlap the other calls; inactive = mostly above about 0.92. Some of the results follow.

Assay: chemical genetic growth profiling, strain panel (AID 1159580);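 also: tested at 20 µM; growth read once vehicle control cultures reached saturation at 30 °C; 1 = growth at the plate median or of vehicle wells; lower values mean less growth of the strain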
Settings: S. cerevisiae deletion strains, growth OD

Measured: normalized growth

CO[C@H]1C[C@H](O[C@H]2[C@H](C)[C@@H](OC3O[C@H](C)C[C@H](N(C)C)[C@H]3O)[C@@H](C)C[C@]3(CO3)C(=O)[C@H](C)[C@@H](O)[C@@H](C)[C@@H](C)OC(=O)[C@@H]2C)O[C@@H](C)[C@@H]1O (some centres not stated)
inactive: locus YAL013W, strain DEP1, active compounds read low 1.01 | locus YAL021C, strain ccr4, active compounds read low 1.03 | locus YAL026C, strain drs2, active compounds read low 0.991 | locus YAL030W, strain snc1, active compounds read low 1.01 | locus YBL061C, strain skt5, active compounds read low 1 | locus YBR009C, strain hhf1, active compounds read low 0.96 | locus YBR021W, strain FUR4, active compounds read low 0.994 | locus YBR023C, strain chs3, active compounds read low 1.02 | locus YBR171W, strain sec66, active compounds read low 0.996 | locus YBR229C, strain ROT2, active compounds read low 1.02 | locus YBR231C, strain swc5, active compounds read low 1.02 | locus YBR279W, strain paf1, active compounds read low 1.01 | locus YCL011C, strain gbp2, active compounds read low 0.998 | locus YCL016C, strain dcc1, active compounds read low 1.02 | locus YCL029C, strain bik1, active compounds read low 1 | locus YCL061C, strain MRC1, active compounds read low 1.02 | locus YCL069W, strain vba3, active compounds read low 1 | locus YCR088W, strain abp1, active compounds read low 1.01 | locus YDL005C, strain med2, active compounds read low 1.02 | locus YDL035C, strain GPR1, active compounds read low 1.01 | locus YDL040C, strain nat1, active compounds read low 1.01 | locus YDL074C, strain BRE1, active compounds read low 1.02 | locus YDL101C, strain DUN1, active compounds read low 1.02 | locus YDL134C, strain PPH21, active compounds read low 1.01 | locus YDL185W, strain tfp1, active compounds read low 1.01 | locus YDL192W, strain arf1, active compounds read low 1.01 | locus YDR001C, strain nth1, active compounds read low 1 | locus YDR069C, strain doa4, active compounds read low 1.03 | locus YDR101C, strain arx1, active compounds read low 1 | locus YDR137W, strain rgp1, active compounds read low 0.998 | locus YDR150W, strain NUM1, active compounds read low 1 | locus YDR159W, strain sac3, active compounds read low 0.994 | locus YDR162C, strain NBP2, active compounds read low 1.01 | locus YDR195W, strain ref2 1.01 | locus YDR297W, strain sur2, active compounds read low 1.01 | locus YDR318W, strain mcm21, active compounds read low 1.01 | locus YDR334W, strain swr1, active compounds read low 0.995 | locus YDR335W, strain msn5, active compounds read low 0.998 | locus YDR388W, active compounds read low 0.991 | locus YDR392W, strain spt3, active compounds read low 0.945 | locus YDR502C, strain sam2, active compounds read low 1.02 | locus YEL003W, strain gim4, active compounds read low 0.987 | locus YEL037C, strain rad23, active compounds read low 0.994 | locus YEL061C, strain CIN8 (second series), active compounds read low 0.999 | locus YEL061C, strain CIN8, active compounds read low 1 | locus YER015W, strain faa2, active compounds read low 0.992 | locus YER016W, strain bim1, active compounds read low 1.02 | locus YER110C, active compounds read low 0.986 | locus YER111C, strain swi4, active compounds read low 1 | locus YER155C, strain BEM2 (second series), active compounds read low 1.02 | locus YER155C, strain BEM2, active compounds read low 1 | locus YER167W, strain BCK2, active compounds read low 1.01 | locus YFR010W, strain ubp6, active compounds read low 0.988 | locus YGL078C, strain dbp3, active compounds read low 1 | locus YGL086W, strain mad1, active compounds read low 0.995 | locus YGL167C, strain pmr1, active compounds read low 0.994 | locus YGL173C, strain kem1, active compounds read low 1 | locus YGL227W, strain vid30, active compounds read low 1.02 | locus YGL240W, strain doc1, active compounds read low 1.03 | locus YGL248W, strain PDE1, active compounds read low 1.02 | locus YGL253W, strain hxk2, active compounds read low 1.02 | locus YGR078C, strain PAC10, active compounds read low 1.02 | locus YGR135W, strain pre9, active compounds read low 1.01 | locus YGR229C, strain SMI1, active compounds read low 1.03 | locus YGR252W, strain gcn5, active compounds read low 1.14 | locus YHR013C, strain ard1, active compounds read low 1.02 | locus YHR027C, strain rpn1, active compounds read low 0.999 | locus YHR030C, strain SLT2, active compounds read low 1.01 | locus YHR079C, strain IRE1 (second series), active compounds read low 0.989 | locus YHR079C, strain IRE1, active compounds read low 1.01 | locus YHR094C, strain hxt1, active compounds read low 0.98 | locus YHR129C, strain ARP1, active compounds read low 0.998 | locus YHR142W, strain chs7, active compounds read low 0.972 | locus YHR200W, strain rpn10, active compounds read low 1.01 | locus YIL066C, strain RNR3, active compounds read low 1.02 | locus YIL073C, strain SPO22, active compounds read low 1.05 | locus YIL125W, strain kgd1, active compounds read low 1 | locus YIR030C, strain dcg1, active compounds read low 0.993 | locus YJL092W, strain hpr5, active compounds read low 1.01 | locus YJL095W, strain BCK1 (second series), active compounds read low 1.01 | locus YJL095W, strain BCK1, active compounds read low 1.03 and 0.995 | locus YJL115W, strain asf1, active compounds read low 0.991 | locus YJL129C, strain trk1, active compounds read low 1 | locus YJL134W, strain LCB3, active compounds read low 1 | locus YJL154C, strain vps35, active compounds read low 1 | locus YJL164C, strain tpk1, active compounds read low 0.982 | locus YJL166W, strain qcr8, active compounds read low 1.03 | locus YJL168C, strain set2, active compounds read low 0.987 | locus YJL187C, strain SWE1 (second series), active compounds read low 1.02 | locus YJL187C, strain SWE1, active compounds read low 1 | locus YJR043C, strain POL32, active compounds read low 1.02 | locus YJR066W, strain TOR1, active compounds read low 0.981
